# According to PubChem BioAssay (NCATS):
# Results filed as inconclusive are left out. Entries that show only a call come without a potency. A number with no mark means an inactive call. Active and inactive are the calls of the source. Calls come from the whole dose curve; as a rule, active = well fitted inhibition curve with a large enough effect; inconclusive = small, poorly fitted or top-dose-only effect; inactive = flat fitted curve, though single readings scatter.
# Key:
# [1] = qHTS profiling for inhibitors of Plasmodium falciparum proliferation (AID 504749); for all read-outs here: nearly all actives have a fitted effect of over 60% in size; details: P. falciparum in erythrocytes, SYBR Green DNA, 72 h; for activity, negative = inhibition: at 28.7 µM (top of the series)
# Procedure, shortened: (§1)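 Infected RBCs, 0.3% parasitemia/2.5% Hct final; cpd 72 h, 37 C, 5% CO2; lysis buffer with saponin/triton/SYBR Green I, o/n RT dark; FI 485/535; norm. to artemisinin (0.29 uM) and DMSO.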
# [2] = system: 3D7; experiment: as above; details: P. falciparum in erythrocytes, SYBR Green DNA, 72 h; series mostly up to 28.7 µM
# Procedure, shortened: as §1
# [3] = system: 7G8; experiment: as above; details: P. falciparum in erythrocytes, SYBR Green DNA, 72 h; series mostly up to 28.7 µM
# Procedure, shortened: as §1
# [4] = system: AA1029; experiment: as above; details: P. falciparum in erythrocytes, SYBR Green DNA, 72 h; series mostly up to 28.7 µM
# Procedure, shortened: as §1
# [5] = system: AS120; experiment: as above; details: P. falciparum in erythrocytes, SYBR Green DNA, 72 h; series mostly up to 28.7 µM
# Procedure, shortened: as §1
# [6] = system: ATS189; experiment: as above; details: P. falciparum in erythrocytes, SYBR Green DNA, 72 h; series mostly up to 28.7 µM
# Procedure, shortened: as §1
# [7] = system: ATS95; experiment: as above; details: P. falciparum in erythrocytes, SYBR Green DNA, 72 h; series mostly up to 28.7 µM
# Procedure, shortened: as §1
# [8] = system: C2A; experiment: as above; details: P. falciparum in erythrocytes, SYBR Green DNA, 72 h; series mostly up to 28.7 µM
# Procedure, shortened: as §1
# [9] = system: CP185; experiment: as above; details: P. falciparum in erythrocytes, SYBR Green DNA, 72 h; series mostly up to 28.7 µM
# Procedure, shortened: as §1
# [10] = system: CP191; experiment: as above; details: P. falciparum in erythrocytes, SYBR Green DNA, 72 h; series mostly up to 28.7 µM
# Procedure, shortened: as §1
# [11] = system: CP192; experiment: as above; details: P. falciparum in erythrocytes, SYBR Green DNA, 72 h; series mostly up to 28.7 µM
# Procedure, shortened: as §1
# [12] = system: CP194; experiment: as above; details: P. falciparum in erythrocytes, SYBR Green DNA, 72 h; series mostly up to 28.7 µM
# Procedure, shortened: as §1
# [13] = system: CP201; experiment: as above; details: P. falciparum in erythrocytes, SYBR Green DNA, 72 h; series mostly up to 28.7 µM
# Procedure, shortened: as §1
# [14] = system: CP211; experiment: as above; details: P. falciparum in erythrocytes, SYBR Green DNA, 72 h; series mostly up to 28.7 µM
# Procedure, shortened: as §1
# [15] = system: CP215; experiment: as above; details: P. falciparum in erythrocytes, SYBR Green DNA, 72 h; series mostly up to 28.7 µM
# Procedure, shortened: as §1
# [16] = system: CP217; experiment: as above; details: P. falciparum in erythrocytes, SYBR Green DNA, 72 h; series mostly up to 28.7 µM
# Procedure, shortened: as §1
# [17] = system: CP237; experiment: as above; details: P. falciparum in erythrocytes, SYBR Green DNA, 72 h; series mostly up to 28.7 µM
# Procedure, shortened: as §1
# [18] = system: CP238; experiment: as above; details: P. falciparum in erythrocytes, SYBR Green DNA, 72 h; series mostly up to 28.7 µM
# Procedure, shortened: as §1
# [19] = system: CP247; experiment: as above; details: P. falciparum in erythrocytes, SYBR Green DNA, 72 h; series mostly up to 28.7 µM
# Procedure, shortened: as §1
# [20] = system: CP203; experiment: as above; details: P. falciparum in erythrocytes, SYBR Green DNA, 72 h; series mostly up to 28.7 µM
# Procedure, shortened: as §1
# Potency is the fitted concentration of half-maximal effect.
smiles,measurement,setting,value
CC(=O)Nc1nnc(S(N)(=O)=O)s1,"activity, negative = inhibition",[1]; parasite line A,-9.91%
same,"activity, negative = inhibition",[1]; parasite line B,6.59%
same,Potency,[2],inactive
same,Potency,[3],inactive
same,Potency,[4],inactive
same,Potency,[5],inactive
same,Potency,[6],inactive
same,Potency,[7],inactive
same,Potency,[8],inactive
same,Potency,[9],inactive
same,Potency,[10],inactive
same,Potency,[11],inactive
same,Potency,[12],inactive
same,Potency,[13],inactive
same,Potency,[14],inactive
same,Potency,[15],inactive
same,Potency,[16],inactive
same,Potency,[17],inactive
same,Potency,[18],inactive
same,Potency,[19],inactive
CN(C)CC[C@@H](c1ccc(Br)cc1)c1ccccn1,"activity, negative = inhibition",[1]; parasite line A,-5.21%
same,"activity, negative = inhibition",[1]; parasite line B,2.6%
same,Potency,[2],inactive
same,Potency,[3],8.91 µM (active)
same,Potency,[6],inactive
same,Potency,[8],inactive
same,Potency,[11],inactive
same,Potency,[14],inactive
same,Potency,[16],inactive
NC(Cc1ccc(Cl)cc1)C(=O)O (configuration not stated),"activity, negative = inhibition",[1]; parasite line A,17.3%
same,"activity, negative = inhibition",[1]; parasite line B,7.34%
same,Potency,[2],inactive
same,Potency,[4],inactive
same,Potency,[5],inactive
same,Potency,[6],inactive
same,Potency,[7],inactive
same,Potency,[8],inactive
same,Potency,[9],inactive
same,Potency,[10],inactive
same,Potency,[11],inactive
same,Potency,[12],inactive
same,Potency,[13],inactive
same,Potency,[20],inactive
same,Potency,[14],inactive
same,Potency,[15],inactive
same,Potency,[16],inactive
same,Potency,[17],inactive
same,Potency,[18],inactive
same,Potency,[19],inactive
Cc1nc2ccccn2c(=O)c1CCN1CCC(C(=O)c2ccc(F)cc2)CC1,"activity, negative = inhibition",[1]; parasite line A,-18.1%
same,"activity, negative = inhibition",[1]; parasite line B,11.2%
same,Potency,[2],inactive
same,Potency,[3],14.1 µM (active)
same,Potency,[5],inactive
same,Potency,[9],inactive
same,Potency,[10],7.94 µM (active)
same,Potency,[11],inactive
same,Potency,[13],inactive
same,Potency,[14],inactive
same,Potency,[15],inactive
same,Potency,[16],inactive
same,Potency,[18],inactive
CCCCCN(CCCCC)C(=O)C(CCC(=O)O)NC(=O)c1ccc(Cl)c(Cl)c1 (configuration not stated),"activity, negative = inhibition",[1]; parasite line A,16.8%
same,"activity, negative = inhibition",[1]; parasite line B,7.13%
same,Potency,[2],inactive
same,Potency,[3],inactive
same,Potency,[4],inactive
same,Potency,[5],inactive
same,Potency,[6],inactive
same,Potency,[7],inactive
same,Potency,[8],inactive
same,Potency,[9],inactive
same,Potency,[10],inactive
same,Potency,[11],inactive
same,Potency,[12],inactive
same,Potency,[13],inactive
same,Potency,[14],inactive
same,Potency,[15],inactive
same,Potency,[16],inactive
same,Potency,[17],inactive
same,Potency,[18],inactive
same,Potency,[19],inactive
CC1=C(C)C(=O)C(CCCCC#CCCCC#CCO)=C(C)C1=O,Potency,[1]; parasite line A,11.2 µM (active)
same,Potency,[2],12.6 µM (active)
same,Potency,[3],2.51 µM (active)
same,Potency,[5],6.31 µM (active)
same,Potency,[8],10 µM (active)
same,Potency,[12],19 µM (active)
same,Potency,[20],15.1 µM (active)
same,Potency,[15],15.1 µM (active)
same,Potency,[16],10 µM (active)
Brc1c(NC2=NCCN2)ccc2nccnc12,"activity, negative = inhibition",[1]; parasite line A,0%
same,"activity, negative = inhibition",[1]; parasite line B,3.95%
same,Potency,[3],11.2 µM (active)
same,Potency,[4],inactive
same,Potency,[5],inactive
same,Potency,[7],inactive
same,Potency,[8],inactive
same,Potency,[9],inactive
same,Potency,[11],inactive
same,Potency,[12],inactive
same,Potency,[13],inactive
same,Potency,[14],inactive
same,Potency,[15],inactive
same,Potency,[16],inactive
same,Potency,[17],inactive
same,Potency,[18],inactive
same,Potency,[19],inactive
O=C1CC2(CCCC2)CC(=O)N1CCCCN1CCN(c2ncccn2)CC1,"activity, negative = inhibition",[1]; parasite line A,11.6%
same,"activity, negative = inhibition",[1]; parasite line B,9.29%
same,Potency,[2],inactive
same,Potency,[4],inactive
same,Potency,[5],inactive
same,Potency,[6],inactive
same,Potency,[7],inactive
same,Potency,[8],inactive
same,Potency,[9],inactive
same,Potency,[10],inactive
same,Potency,[11],inactive
same,Potency,[12],inactive
same,Potency,[13],inactive
same,Potency,[20],inactive
same,Potency,[14],inactive
same,Potency,[15],inactive
same,Potency,[16],inactive
same,Potency,[18],inactive
same,Potency,[19],inactive
CC(C)[N+](C)(CCOC(=O)C1c2ccccc2Oc2ccccc21)C(C)C,Potency,[9],inactive
same,Potency,[13],inactive
same,Potency,[14],inactive
same,Potency,[15],inactive
CCOC(=O)C1=C(C)NC(C)=C(C(=O)OC)C1c1cccc(Cl)c1Cl (configuration not stated),"activity, negative = inhibition",[1]; parasite line A,-7.27%
same,"activity, negative = inhibition",[1]; parasite line B,-5.02%
same,Potency,[2],inactive
same,Potency,[4],inactive
same,Potency,[5],inactive
same,Potency,[6],inactive
same,Potency,[7],inactive
same,Potency,[8],inactive
same,Potency,[9],inactive
same,Potency,[10],inactive
same,Potency,[11],inactive
same,Potency,[13],inactive
same,Potency,[14],inactive
same,Potency,[16],inactive
same,Potency,[17],inactive
same,Potency,[18],inactive
same,Potency,[19],inactive
COCCCC/C(=N\OCCN)c1ccc(C(F)(F)F)cc1,"activity, negative = inhibition",[1]; parasite line A,-21.1%
same,Potency,[2],inactive
same,Potency,[3],10 µM (active)
same,Potency,[6],inactive
CCC(=O)c1ccc2c(c1)N(CCCN(C)C)c1ccccc1S2,"activity, negative = inhibition",[1]; parasite line A,-23.2%
same,"activity, negative = inhibition",[1]; parasite line B,-3.51%
same,Potency,[2],inactive
same,Potency,[9],inactive
same,Potency,[11],inactive
COc1ccc(CCN(C)CCCC(C#N)(c2cc(OC)c(OC)c(OC)c2)C(C)C)cc1OC (configuration not stated),Potency,[3],10 µM (active)
CC(C)NNC(=O)c1ccncc1,"activity, negative = inhibition",[1]; parasite line A,-11.8%
same,Potency,[2],inactive
same,Potency,[3],inactive
same,Potency,[4],7.94 µM (active)
same,Potency,[5],inactive
same,Potency,[6],inactive
same,Potency,[8],inactive
same,Potency,[9],inactive
same,Potency,[10],4.47 µM (active)
same,Potency,[11],inactive
same,Potency,[12],inactive
same,Potency,[13],inactive
same,Potency,[14],inactive
same,Potency,[15],inactive
same,Potency,[17],inactive
same,Potency,[18],inactive
same,Potency,[19],inactive
COc1ccc([C@@H]2Sc3ccccc3N(CCN(C)C)C(=O)[C@@H]2OC(C)=O)cc1,"activity, negative = inhibition",[1]; parasite line A,3.17%
same,"activity, negative = inhibition",[1]; parasite line B,7.3%
same,Potency,[2],inactive
same,Potency,[4],inactive
same,Potency,[5],inactive
same,Potency,[6],inactive
same,Potency,[7],inactive
same,Potency,[8],inactive
same,Potency,[9],inactive
same,Potency,[10],inactive
same,Potency,[11],inactive
same,Potency,[12],inactive
same,Potency,[13],inactive
same,Potency,[14],inactive
same,Potency,[15],inactive
same,Potency,[16],inactive
same,Potency,[17],inactive
same,Potency,[18],inactive
same,Potency,[19],inactive
COCCOC(=O)C1=C(C)NC(C)=C(C(=O)OC(C)C)C1c1cccc([N+](=O)[O-])c1 (configuration not stated),Potency,[3],11.2 µM (active)
same,Potency,[5],7.94 µM (active)
same,Potency,[8],inactive
CC1=NS(=O)(=O)c2cc(Cl)ccc2N1,"activity, negative = inhibition",[1]; parasite line A,-21.1%
same,Potency,[2],inactive
same,Potency,[3],inactive
same,Potency,[4],inactive
same,Potency,[6],inactive
same,Potency,[7],inactive
same,Potency,[8],inactive
same,Potency,[11],inactive
same,Potency,[12],inactive
same,Potency,[13],inactive
same,Potency,[20],inactive
same,Potency,[14],inactive
same,Potency,[15],inactive
same,Potency,[16],inactive
same,Potency,[17],inactive
